Compound activity as filed in PubChem.
In the library only some 4% were active in any assay of this set; here they are far more common.
Tau filament bind = binders of human tau filaments | recombinant tau filaments, thioflavin S fluorescence, 15 h; filaments grown with octadecylsulfate alongside compound | actives 2% (n = 71,000) | Potency, µM (doses to about 57.1 µM), for inactives: top-dose activity change, negative = inhibition | P10636;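 note: % is set by controls: 0 for no effect and ±100 for the full control effect; actives lower thioflavin S fluorescence by blocking filaments or displacing dye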
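Read-out: ThS fluorescence, 450 nm excitation/510 nm emission; lower signal marks blocked filament formation or displaced dye. Tau at 1 uM with 30 uM ODS, 10 uM ThS, 5 mM DTT, 100 mM NaCl, 10 mM HEPES pH 7.4; 15 h, 37 C.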
FLuc inh = firefly luciferase inhibition; AID 411; Potency, µM (highest dose often 57.1 µM), inactives show at the highest dose activity change, negative = inhibition, usual class: inhibitors; purified firefly luciferase, luminescence, 8 min; P08659; actives 2.2% (n = 72,000); note: % is set by controls: 0 for no effect and ±100 for the full control effect; nearly all actives have a fitted effect of over 40% in size
Target sequence (P08659 whole entry, looked up): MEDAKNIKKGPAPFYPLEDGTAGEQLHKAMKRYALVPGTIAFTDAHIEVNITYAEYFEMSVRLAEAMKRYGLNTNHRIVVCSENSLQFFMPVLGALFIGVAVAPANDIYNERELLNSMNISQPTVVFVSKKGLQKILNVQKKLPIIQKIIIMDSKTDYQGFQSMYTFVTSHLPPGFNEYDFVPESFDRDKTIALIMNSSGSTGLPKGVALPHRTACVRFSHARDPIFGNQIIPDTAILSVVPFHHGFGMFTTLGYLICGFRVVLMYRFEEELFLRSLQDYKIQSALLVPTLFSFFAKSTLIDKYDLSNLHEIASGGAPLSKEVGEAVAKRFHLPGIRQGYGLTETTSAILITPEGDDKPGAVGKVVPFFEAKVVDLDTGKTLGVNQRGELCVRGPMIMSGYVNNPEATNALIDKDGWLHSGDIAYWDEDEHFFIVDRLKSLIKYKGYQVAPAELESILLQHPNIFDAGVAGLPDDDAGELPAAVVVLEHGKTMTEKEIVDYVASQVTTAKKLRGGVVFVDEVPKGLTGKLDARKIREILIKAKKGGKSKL
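Firefly luciferase (PKLight detection mix) with 10 uM ATP in pH 7.2 imidazole buffer (KCl, MgCl2, Tween 20, BSA). Compounds tested across a concentration series (qHTS). Luminescence read after 8 min at ambient temperature.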
PK Bst = alters activity of Bacillus stearothermophilus pyruvate kinase. actives 1.2% (n = 51,000). purified pyruvate kinase, luminescence ATP production; ribose 5-phosphate activator present at AC10. Potency, µM; in the data active = potency below about 11 µM; inconclusive = mostly about 12 µM to 25 µM;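 the screen sought inhibitors and activators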;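 note: scaled between full activation by ribose 5 phosphate and full inhibition by luteolin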
Casp1 inh = caspase-1 (human) inhibition, allosteric or competitive | AID 900 | Potency, µM (highest dose often 57.5 µM), for the others: at the top dose activity change, negative = inhibition, actives largely listed as inhibitors | P29466 | actives 0.03% (n = 75,000) | Caspase-1 enzyme, Ac-WEHD-AFC fluorogenic rate;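 note: plate controls were vehicle for no effect and no substrate for full effect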
Caspase-7 inhib = caspase-7 (human) inhibition, allosteric or competitive; recombinant caspase-7, Ac-DEVD-AFC fluorescence rate; Potency, µM (highest dose often 57.5 µM), inactives show at the highest dose activity change, negative = inhibition, hits mostly inhibitors; actives 0.02% (n = 75,000); AID 889; active = well fitted inhibition curve with a large enough effect in the main read-out, with a control signal flat, not every such curve was filed as active; inconclusive = small, poorly fitted or top-dose-only effect, or a change in a side signal; note: % of control where 0% means no effect
Starred values were filed as active, the others as inactive; [ ] = dose if it differs, or a comment. Unless noted, calls come from the whole dose curve; as a rule, active = well fitted curve in the direction sought with a large enough effect; inconclusive = small, poorly fitted or top-dose-only effect, or another doubt; inactive = no such curve, though single readings can be large; an effect the other way counts as inactive or inconclusive. Potency is the fitted concentration of half-maximal effect.

Clc1ccc(-n2ncc3c(NCc4ccccn4)ncnc32)cc1 was read as FLuc inh -4%[25.5 µM] and PK Bst inconclusive.
For CCCCNc1ncnc2c1cnn2-c1ccccc1 the results were Tau filament bind 14%, FLuc inh 13µM*, Casp1 inh -4% and Caspase-7 inhib 0%.
Screening C[C@@H](C(=O)NCc1ccc(C(F)(F)F)nc1)[C@H]1C[C@]1(C)[C@H](NC(=O)OCc1ccccc1)c1ccccc1 returned Tau filament bind -1%, Casp1 inh 1% and Caspase-7 inhib -1%.
Screening COc1cccc(Nc2ncc3ncc(=O)n(C[C@H]4CCCO4)c3n2)c1 returned Tau filament bind -2%, FLuc inh 2%[11.4 µM], Casp1 inh -5% and Caspase-7 inhib -7%.
For CCCCOc1[nH]c2nc(-c3ccco3)n(Cc3ccco3)c(=N)c2c1C#N the results were Tau filament bind -1%, FLuc inh 2%, PK Bst 11*, Casp1 inh -2% and Caspase-7 inhib -3%.
Screening CO[C@@H]1/C=C\CC(=O)N2CCC[C@@H]2C(=O)OC[C@H](C)C(=O)OC[C@H]1C returned FLuc inh -1%[11.4 µM], Casp1 inh -2%[11.5 µM] and Caspase-7 inhib -2%[11.5 µM].
Screening Cc1ccc(S(=O)(=O)N[C@H]2COC(=O)[C@H](C)COC(=O)[C@H](C)NC(=O)C/C=C\[C@H]2C)cc1 returned FLuc inh 0%[11.4 µM], Casp1 inh 0%[11.5 µM] and Caspase-7 inhib -2%[11.5 µM].
N#Cc1ccc(CN2CCC3(CCNCC3)CC2)cc1 was read as Tau filament bind 5%, FLuc inh -5%[11.4 µM], Casp1 inh -2% and Caspase-7 inhib -2%.
`O=C(O)c1cccc(COc2ccc(CO)cc2Cl)c1` gave Tau filament bind -2%, FLuc inh 1µM*, PK Bst 0.95*, Casp1 inh 0% and Caspase-7 inhib 0%.
COc1ccc(-c2coc3cc(O[C@@H]4O[C@@H](CO)[C@@H](O)[C@@H](O)[C@H]4O)cc(O)c3c2=O)cc1 was read as Tau filament bind inconclusive and FLuc inh -1%[11.4 µM].
Screening Cc1c(CCC(=O)O)c(=O)oc2cc3occ(-c4ccc(F)cc4)c3cc12 returned Tau filament bind 8%, FLuc inh -1%, PK Bst 8.3*, Casp1 inh -9% and Caspase-7 inhib -1%.
COc1ccc(-c2cc(-c3ccccc3O)[nH]n2)cc1OC was read as Tau filament bind 90%, FLuc inh 4µM*, Casp1 inh -2% and Caspase-7 inhib -2%.
Screening COc1ccccc1C(=O)Nc1ccc2c(c1)OCO2 returned Tau filament bind 0%, FLuc inh 25µM*, Casp1 inh -2% and Caspase-7 inhib 0%.
`COC(=O)C1=C(C)NC(C)=C(C(=O)OC)C1c1cc2cc(C)ccc2[nH]c1=O` gave Tau filament bind 6%, FLuc inh 0%, PK Bst >57, Casp1 inh -7% and Caspase-7 inhib 1%.
`COc1nc(C#N)nc(N(C)C)n1` gave Tau filament bind 13µM*, FLuc inh 1%, PK Bst >57, Casp1 inh 2% and Caspase-7 inhib 1%.
Screening O=C(CCc1ccccc1)Nc1ccc(N2CCOCC2)cc1 returned Tau filament bind 16µM*, FLuc inh -9%, Casp1 inh -1% and Caspase-7 inhib -1%.
`COC(=O)C1C(=O)c2c([nH]c(C(=O)OCC3CCCO3)c2C)CC1C` (centres undefined) gave Tau filament bind 0%, FLuc inh 7.9µM*, Casp1 inh -3% and Caspase-7 inhib 0%.
`COc1cccc2sc(N)nc12` gave Tau filament bind 0%, Casp1 inh -3% and Caspase-7 inhib 2%.
`CCOc1cccc(=O)c2c(C)n(Cc3ccco3)c(C)c12` gave Tau filament bind 4µM*, FLuc inh 0%, Casp1 inh inconclusive and Caspase-7 inhib -30%.
Screening O=C(Nc1ccc(Nc2ccc3c(c2)C(=O)c2ccccc2C3=O)c2c1C(=O)c1ccccc1C2=O)c1ccccc1 returned Tau filament bind 4µM*, FLuc inh -2%[11.4 µM], Casp1 inh 3%[11.5 µM] and Caspase-7 inhib -1%[11.5 µM].
Screening C=CC[C@@H]1C=C[C@H](O/N=C(\C)CCN2CCc3nc(-c4ccccc4)c(-c4ccccc4)cc3C2)[C@H](CO)O1 returned FLuc inh 1%[11.4 µM], Casp1 inh -1%[11.5 µM] and Caspase-7 inhib -1%[11.5 µM].
Screening Cc1cccc(-n2ncc3c(NCc4ccc5c(c4)OCO5)ncnc32)c1 returned Tau filament bind 114%, FLuc inh -1%, PK Bst >57, Casp1 inh -2% and Caspase-7 inhib -5%.
COc1ccc(-c2ccc(-c3nnc(-c4cc(OC)ccc4OC)o3)cc2)cc1 was read as Tau filament bind 13%, FLuc inh 0%, PK Bst >57, Casp1 inh 0% and Caspase-7 inhib -1%.
`CCOC(=O)C1=C(C)NC(=O)NC1c1ccc(F)cc1` (centres undefined) gave Tau filament bind 1%, FLuc inh 2%, PK Bst >57, Casp1 inh -1% and Caspase-7 inhib -3%.
`CC(C)CN1CCCC2(CCN(C(=O)c3cc(C(F)(F)F)cc(C(F)(F)F)c3)CC2)C1` gave Tau filament bind 16%, FLuc inh 2%[11.4 µM], Casp1 inh -3% and Caspase-7 inhib -2%.
N[C@@H](Cc1c[nH]c2ccc([N+](=O)[O-])cc12)C(=O)O was read as Tau filament bind 1%[11.4 µM], FLuc inh 1%[11.4 µM], Casp1 inh 2%[11.5 µM] and Caspase-7 inhib 1%[11.5 µM].
For O=C(NC1=NCCS1)Nc1ccccc1 the results were Tau filament bind 2%, FLuc inh 16µM*, PK Bst inactive, Casp1 inh 0% and Caspase-7 inhib 5%.
Screening CCCCCN=c1ccn(Cc2ccccc2)c2ccccc12 returned Tau filament bind 81%, FLuc inh 25µM*, Casp1 inh 1% and Caspase-7 inhib 2%.
O=C(O)c1cccc(SSc2cccc(C(=O)O)c2)c1 was read as Tau filament bind 5%[11.4 µM], FLuc inh 2%[11.4 µM], Casp1 inh -1%[11.5 µM] and Caspase-7 inhib -1%[11.5 µM].
`CN(Cc1ccco1)c1nc(-c2cccc(C#N)c2)nc2ccccc12` gave Tau filament bind 17%, FLuc inh 1%[2.29 µM], Casp1 inh -1% and Caspase-7 inhib -2%.
Screening C/C(=C\COc1cc(=O)[nH]c2ccccc12)CC[C@@H](O)C(C)(C)O returned Tau filament bind 40µM* and FLuc inh -2%[11.4 µM].
For O=C(O)[C@@H]1[C@@H](C(=O)Nc2ncccn2)[C@@H]2C=C[C@@H]1O2 the results were Tau filament bind 7%[11.4 µM], FLuc inh 0%[11.4 µM], Casp1 inh 4%[11.5 µM] and Caspase-7 inhib -1%[11.5 µM].
Screening CN1CCc2c(sc3c2c(=O)n(-c2ccccc2)c2nnc(SCc4ccc(Cl)cc4)n32)C1 returned Tau filament bind 3.2µM*, FLuc inh 1%, PK Bst >57, Casp1 inh -5% and Caspase-7 inhib -6%.
